# Source: PubChem BioAssay
# Target: Calmodulin-1 (Homo sapiens) (UniProt P0DP23)
# Assay: calcium-bound CALM1 binders on microarrays, profiling panel, artefact control for SMM control-protein annotation, biochemical, small-molecule microarray, Cy5-labelled CALM1, plus calcium (AID 1112);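 also: score merges spot fluorescence with signal to noise from triplicate slides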
# Details: Cy5-CALM1 binding fluorescence, higher = more signal
row,SMILES,composite z-score
1,COCCOC(=O)N1C(=O)[C@@]2(c3cc(C#CC4(O)CCCCCC4)ccc31)[C@H](C(=O)N1CCc3cc(OC)c(OC)cc3C1)[C@H]1C(=O)O[C@H](c3ccccc3)[C@H](c3ccccc3)N1[C@@H]2c1ccccc1OCCO,-0.386
2,COc1ccc(C#Cc2ccc3c(c2)[C@]2(C(=O)N3)[C@H](C(=O)O)[C@H]3C(=O)O[C@H](c4ccccc4)[C@H](c4ccccc4)N3[C@@H]2c2ccc(OCCO)cc2)cc1,0.87
3,COc1ccc(C#Cc2ccc3c(c2)[C@]2(C(=O)N3)[C@H](c3ccc(OCCO)cc3)N3[C@H](c4ccccc4)[C@H](c4ccccc4)OC(=O)[C@H]3[C@@H]2C(=O)N2CCN(c3ncccn3)CC2)cc1,0.722
4,[N-]=[N+]=NCc1ccccc1[C@H]1OC(c2ccc(OCCCO)cc2)=N[C@@]1(Cc1ccccc1N=[N+]=[N-])C(=O)N1CCCCC1,0.289
5,CCCC=C(CCC)[C@@H](NS(=O)(=O)c1ccccc1)c1ccc(C(F)(F)F)cc1,0.726
6,COc1cc2c(cc1OC)CN(C(=O)[C@@H]1[C@H]3C(=O)O[C@H](c4ccccc4)[C@H](c4ccccc4)N3[C@H](c3ccc(O)cc3)[C@@]13C(=O)Nc1ccc(C#CCNC(N)=O)cc13)CC2,-0.0936
7,COc1ccc([Si](C)(C)[C@@H]2[C@@H](CCO)O[C@]3(C(=O)N(Cc4cccc(N5C(=O)COc6ccccc65)c4)c4ccccc43)[C@H]2C)cc1,0.728
8,C=CC[C@@]1(C(=O)NCCN2CCOCC2)N=C(c2ccc(OCCCO)cc2)O[C@@H]1c1ccccc1,-0.0501
9,O=C1c2ccccc2[C@](Cc2ccccc2I)(C(=O)NCC(F)(F)F)[C@H](c2ccc(CO)cc2)N1Cc1ccccc1,0.464
10,COc1ccc(C(=O)Nc2ccc3c(c2)[C@]2(O[C@@H](CCO)[C@H]([Si](C)(C)c4ccc(OC)cc4)[C@H]2C)C(=O)N3Cc2ccccc2)cc1,0.57
11,COC(=O)[C@@]1(Cc2ccc(OC)cc2)[C@H]2c3cc(C(=O)N(C)C)n(CCF)c3C[C@H]2CN1C(=O)c1ccccc1,1.02
12,COC(=O)c1c(CC[C@@H](CO)NC(=O)N[C@@H](C)Cn2cc(C3(O)CCCC3)nn2)oc(C(C)=O)c1C(=O)OC,-0.467
13,CC1=C2[C@@H](CCc3ccccc3)OB(O)C[C@@H]2[C@@H]2C(=O)C=CC(=O)[C@@H]2C1,-0.172
14,CCCNC(=O)[C@@]1(Sc2ccc(C)cc2)CC(=O)N(Cc2ccccc2)[C@@H]1c1ccc(CO)cc1I,0.143
15,CC(C)C(CO)N1C(=O)[C@@H]2[C@H]3C(=O)OCC=C[C@H]3OC23C=CCN(Cn2nnc4ccccc42)C(=O)[C@@H]13 (some centres undefined),0.608
16,O=[N+]([O-])c1ccc(C[n+]2ccc(-c3ccc(CO)cc3)cc2)o1,0.451
17,COc1cc(C(O)C2C=CC3C(=O)N(C)C(=O)C3N2NC(=O)OC(C)(C)C)cc(OC)c1OC (centres undefined),0.12
18,COc1ccc([Si](C)(C)[C@@H]2[C@@H](CC(=O)N(CCO)Cc3ccccc3)O[C@]3(C(=O)N(C)c4c(Br)cc(C)cc43)[C@H]2C)cc1,-1.13
19,COC(=O)[C@@]1(Cc2ccccc2)[C@H]2c3cc(C(=O)N(C)C)n(Cc4ccccn4)c3C[C@H]2CN1C(=O)c1ccccc1,1.35
20,O=C1NC(=O)C2C1C=CC(C(O)CCc1ccccc1)N2Nc1ccccn1 (centres undefined),0.569
21,CCOC(=O)C1=CCC(c2cccc(Cl)c2)O1 (centres undefined),-0.571
22,C=C(COC)C(=O)CC[C@H](OC(=O)c1ccccc1-c1ccccc1C(=O)O)c1ccc(CO)o1,-0.564
23,N#Cc1ccc(NN2C(C(O)c3ccco3)C=CC3C(=O)N(c4ccccc4)C(=O)C32)cc1 (centres undefined),-0.539
24,COC(=O)C(CC#Cc1ccc2c(c1)[C@]1(C(=O)N2)[C@H](C(=O)N2CCc3cc(OC)c(OC)cc3C2)[C@H]2C(=O)O[C@H](c3ccccc3)[C@H](c3ccccc3)N2[C@@H]1c1ccc(OCCO)cc1)C(=O)OC,0.16
